Measurements published in PubChem BioAssay (EPA / NIEHS).
Results filed as inconclusive are left out. Some structures have more than one record in an assay (separate samples or runs), and their calls can disagree. The source made the active and inactive calls. Rule for the calls: active = hit-call score of the fitted dose curve at least 0.9, where 1 is the maximum; inconclusive = response in the unintended direction; inactive = score below 0.9.

assay: TOX21_p53_BLA_p2_viability: Viability Assessment in the Tox21 HCT-116 p53 Agonism Beta-lactamase Assay, Phase 2 (AID 2283591);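 note: compound exposure lasted 16 h at 37 °C; actives lower the ATP signal meaning cytotoxicity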
Text: TOX21_p53_BLA_p2 is a cell-based, single-readout assay that uses HCT116, a human intestinal cell line, […] in a 1536-well plate.TOX21_p53_BLA_p2_viability is an assay readout measuring cellular ATP content and detected with CellTiter-Glo Luciferase-coupled ATP quantitation.TOX21_p53_BLA_p2_viability used a type of viability reporter where loss-of-signal activity can be used to understand changes in the cell viability. Furthermore, this assay endpoint can be referred to as a secondary readout, because this assay has produced multiple assay endpoints where this one serves a viability function. To generalize the intended target to other relatable targets, this assay endpoint is annotated to the cell cycle intended target family, where the subfamily is cytotoxicity.
Thawing Method: Place 14 mL of pre-warmed thaw medium into a 15 mL of conical tub. Remove the vial of cells to be thawed from liquid nitrogen and thaw rapidly by placing at 37C in a water bath with gentle agitation for 1-2 minutes. Decontaminate the vial by wiping with 70% ethanol before opening in a biological safety cabinet. Transfer the vial contents drop-wise into 14 mL of thaw medium in a sterile 15-mL conical tub. Centrifuge cells at 900 rpm for 4 minutes and resuspend in thaw medium. Transfer contents to the T75 tissue culture flask containing Thaw Medium and place flask in a humidified 37C/5% CO2 incubator. Switch to growth medium at first passage.Propagation Method: Aspirate medium, rinse once in DPBS, add 0.25% Trypsin/EDTA and swirl to coat the cell evenly. Add an equal volume of Growth Medium to inactivate Trypsin after 2-3 minutes incubation at 37C. Centrifuge cells at 900 rpm for 4 minutes and resuspend in growth medium. Cell should be passage or fed at least twice a week.Assay Protocol: Harvest cells from culture in growth medium and resuspend in assay medium. 2.2 Dispense 4000 cells/5 uL/well into 1536-well black/clear bottom plates using a Multidrop dispenser. After the cells were incubated at 37C for 5 hours, 23 nL of compounds dissolved in DMSO were transferred to the assay plate by a PinTool resulting in a 217-fold dilution. Incubate the plates for 16 hours at 37C, 5% CO2. Add 1 uL of 6X LiveBLAzer FRET B/G (CCF4-AM) Substrate Mixture to each well using a BioRAPTR dispenser and incubate the plates at room temperature for 2 hours. Measure fluorescence intensity at 460 and 530 nm emission and 405 nm excitation by an Envision detector. Data is expressed as the ratio of 460nm/530nm emissions. Add 4 uL of Cell-titer Glo to each well using BioRAPTR and incubate the plates at room temperature for […]. For cell viability readout that measures cytotoxicity, 4 ul/well of CellTiter-Glo reagent was added into the assay plates using a Flying Reagent Dispenser. After 30 min incubation at room temperature, the luminescence intensity in the plates was measured using a ViewLux plate reader.

| Structure (SMILES) | outcome | AC50 |
| --- | --- | --- |
| O=C(O)C(Br)Br | inactive |  |
| ClC1=C(Cl)C2(Cl)C(CBr)CC1(Cl)C2(Cl)Cl (stereo not given) | inactive | 73.5 µM (active) |
| [Cl-].[Cl-].[Cl-].[Yb+3] | inactive |  |
| CCCC(Cn1cncn1)c1ccc(Cl)cc1Cl (stereo not given) | inactive |  |
| CC(=O)OCC1=C(C(=O)O)N2C(=O)[C@@H](N)[C@H]2SC1 | inactive |  |
| CC(C)[C@@H](C(=O)O[C@@H](C#N)c1cccc(Oc2ccccc2)c1)c1ccc(Cl)cc1 | inactive |  |
| CC1CCCC1.[C-]#[O+].[C-]#[O+].[C-]#[O+].[Mn] | inactive |  |
| CCc1cccc(C)c1N(C(=O)CCl)[C@@H](C)COC | inactive |  |
| Cc1cccc2sc3nncn3c12 | inactive |  |
| CCN(CC)C(=O)N[C@H]1C[C@@H]2c3cccc4[nH]cc(c34)C[C@H]2N(C)C1 | inactive |  |
| Oc1ccc(Cl)c(Cl)c1Cl | inactive |  |
| CCCCc1c(C)nc(NCC)[nH]c1=O | inactive |  |
| CN(C)c1ccc(N(C)C)cc1 | inactive |  |
| C=CCc1cc(OC)c2c(c1)OCO2 | inactive |  |
| C[C@H](CN1CCOCC1)C(C(=O)N1CCCC1)(c1ccccc1)c1ccccc1 | inactive |  |
| C[C@]12CCC(=O)C[C@@H]1CC[C@@H]1[C@@H]2CC[C@@]2(C)[C@H]1CC[C@]2(C)O | inactive |  |
| C[C@]12CC[C@H](O)C[C@H]1CC[C@@H]1[C@@H]2CC[C@]2(C)[C@@H](c3ccc(=O)oc3)C[C@H]3O[C@]132 |  | 0.859 µM (active) |
| CN1[C@@H]2CC[C@H]1CC(O)C2 (stereo not given in full) | inactive |  |
| O=Cc1ccccc1 | inactive |  |
| CNC(C)Cc1ccccc1OC (stereo not given) | inactive |  |

| Structure (SMILES) | outcome | AC50 |
| --- | --- | --- |
| N#Cc1cc(I)c(O)c(I)c1 | inactive |  |
| COC(=O)COc1ccc(Cl)cc1Cl | inactive |  |
| CC(C)CON=O | inactive |  |
| CC[C@H](OC(C)=O)C(C[C@H](C)NC)(c1ccccc1)c1ccccc1 | inactive |  |
| Nc1ccccc1Cl | inactive |  |
| NCC(O)c1cccc(O)c1 (stereo not given) | inactive |  |
| ClC=C(Cl)Cl | inactive |  |
| O=[N+]([O-])c1cc(I)c(O)c(I)c1 |  | 7.77 µM (active) |
| C=CC[C@]1(O)CC[C@H]2[C@@H]3CCC4=CCCC[C@@H]4[C@H]3CC[C@@]21C | inactive |  |
| CC(=O)O[C@H]1C[C@H](O[C@H]2[C@@H](O)C[C@H](O[C@H]3[C@@H](O)C[C@H](OC4CC[C@@]5(C)[C@H](CC[C@@H]6[C@@H]5CC[C@]5(C)[C@@H](C7=CC(=O)OC7)CC[C@]65O)C4)O[C@@H]3C)O[C@@H]2C)O[C@H](C)[C@H]1O[C@@H]1O[C@H](CO)[C@@H](O)[C@H](O)[C@H]1O (stereo not given in full) |  | 0.0994 µM (active) |
| CC[n+]1c(-c2ccccc2)c2cc(N)ccc2c2ccc(N)cc21 | inactive |  |
| C[C@]12CC[C@@H]3c4ccc(OC(=O)N(CCCl)CCCl)cc4CC[C@H]3[C@@H]1CC[C@@H]2OP(=O)(O)O | inactive |  |
| C=CC(C)(CCC=C(C)C)OC(=O)c1ccccc1N (stereo not given) | inactive |  |
| CCOP(=S)(OCC)Oc1cc(C)nc(N(CC)CC)n1 | inactive |  |
| CC[N+](=O)[O-] | inactive |  |
| CCC1(c2ccccc2)C(=O)NC(=O)N(C(=O)c2ccccc2)C1=O (stereo not given) | inactive |  |
| Nc1ccccc1C(=O)Oc1ccc2ccccc2c1 |  | 85.3 µM (active) |
| CC(C)(CCl)C(=O)Cl | inactive |  |
| CCOC(=O)C1OC1(C)c1ccccc1 (stereo not given) | inactive |  |
